This is an account of results in PubChem BioAssay.

The source made the active and inactive calls.

Assay [1] deals with Plasmodium falciparum Sir2 (PF13_0152, Sir2A). The assay is described as follows: Plasmodium falciparum Sir2A binding compounds – biochemical, small-molecule microarray, 635 nm fluorescence, primary screen (AID 1098).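 Further: score merges spot fluorescence intensity with its signal-to-noise ratio.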 The conditions noted are these: fluorescence 635 nm, higher = more signal.
Assay [2] is described as follows: probe aDKK1 binding to arrayed compounds – biochemical, biotinylated probe, 635/667 nm fluorescence, primary screen (AID 1099).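 Further: score merges 667nm spot fluorescence with signal to noise across triplicate slides.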 Particulars: small-molecule microarray, higher = more signal.
Assay [3] in a line: probe aCHRDL2 binding to arrayed compounds – biochemical, biotinylated probe, 635/667 nm fluorescence, primary screen (AID 1100). Particulars: small-molecule microarray, higher = more signal.
The nature of assay [4]: change in splice reporter luminescence, either direction, cell-based, HEK293, spliceosome inhibition project, primary screen (AID 1101).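 Further: HEK293 cells carrying a splicing-competent luciferase reporter gene; test concentration not given here.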 The conditions noted are these: HEK293 splicing luciferase reporter, 24 h, higher = more signal, called active from +8 up or from −8 down. In general terms: In a reporter assay the amount or activity of a reporter protein is the signal.
In assay [5] the target is Fibroblast growth factor 10 (Homo sapiens) (UniProt O15520). Kind of assay: compounds binding fibroblast growth factor 10 – biochemical, small-molecule microarray, 635 nm fluorescence, primary screen (AID 1102). The conditions noted are these: FGF10 binding, fluorescence 635 nm, higher = more signal.
Fibroblast growth factor 10 (Homo sapiens), sequence (O15520 whole entry, looked up): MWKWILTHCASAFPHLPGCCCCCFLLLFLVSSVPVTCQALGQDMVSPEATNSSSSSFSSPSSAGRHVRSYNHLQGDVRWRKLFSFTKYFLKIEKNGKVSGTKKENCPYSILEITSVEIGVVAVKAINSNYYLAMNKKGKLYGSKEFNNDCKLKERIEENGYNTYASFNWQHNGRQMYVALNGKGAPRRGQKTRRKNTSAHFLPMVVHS
Assay [6] concerns glycogen synthase kinase-3 (GSK3A per assay name; protocol says GSK3B). Kind of assay: compounds binding glycogen synthase kinase-3 – biochemical, small-molecule microarray, 635 nm fluorescence, GSK3A, primary screen (AID 1103). Further: the record names both GSK3A and GSK3B. The conditions noted are these: fluorescence 635 nm, higher = more signal.
The target in assay [7] is Epidermal growth factor receptor (Homo sapiens) (UniProt P00533). Kind of assay: compounds binding epidermal growth factor receptor – biochemical, small-molecule microarray, 635 nm fluorescence, primary screen (AID 1104).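 Further: score merges 667 nm emission intensity with spot signal to noise over triplicate slides.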 Particulars: EGFR binding, higher = more signal.
Epidermal growth factor receptor (Homo sapiens), sequence (P00533 whole entry, looked up): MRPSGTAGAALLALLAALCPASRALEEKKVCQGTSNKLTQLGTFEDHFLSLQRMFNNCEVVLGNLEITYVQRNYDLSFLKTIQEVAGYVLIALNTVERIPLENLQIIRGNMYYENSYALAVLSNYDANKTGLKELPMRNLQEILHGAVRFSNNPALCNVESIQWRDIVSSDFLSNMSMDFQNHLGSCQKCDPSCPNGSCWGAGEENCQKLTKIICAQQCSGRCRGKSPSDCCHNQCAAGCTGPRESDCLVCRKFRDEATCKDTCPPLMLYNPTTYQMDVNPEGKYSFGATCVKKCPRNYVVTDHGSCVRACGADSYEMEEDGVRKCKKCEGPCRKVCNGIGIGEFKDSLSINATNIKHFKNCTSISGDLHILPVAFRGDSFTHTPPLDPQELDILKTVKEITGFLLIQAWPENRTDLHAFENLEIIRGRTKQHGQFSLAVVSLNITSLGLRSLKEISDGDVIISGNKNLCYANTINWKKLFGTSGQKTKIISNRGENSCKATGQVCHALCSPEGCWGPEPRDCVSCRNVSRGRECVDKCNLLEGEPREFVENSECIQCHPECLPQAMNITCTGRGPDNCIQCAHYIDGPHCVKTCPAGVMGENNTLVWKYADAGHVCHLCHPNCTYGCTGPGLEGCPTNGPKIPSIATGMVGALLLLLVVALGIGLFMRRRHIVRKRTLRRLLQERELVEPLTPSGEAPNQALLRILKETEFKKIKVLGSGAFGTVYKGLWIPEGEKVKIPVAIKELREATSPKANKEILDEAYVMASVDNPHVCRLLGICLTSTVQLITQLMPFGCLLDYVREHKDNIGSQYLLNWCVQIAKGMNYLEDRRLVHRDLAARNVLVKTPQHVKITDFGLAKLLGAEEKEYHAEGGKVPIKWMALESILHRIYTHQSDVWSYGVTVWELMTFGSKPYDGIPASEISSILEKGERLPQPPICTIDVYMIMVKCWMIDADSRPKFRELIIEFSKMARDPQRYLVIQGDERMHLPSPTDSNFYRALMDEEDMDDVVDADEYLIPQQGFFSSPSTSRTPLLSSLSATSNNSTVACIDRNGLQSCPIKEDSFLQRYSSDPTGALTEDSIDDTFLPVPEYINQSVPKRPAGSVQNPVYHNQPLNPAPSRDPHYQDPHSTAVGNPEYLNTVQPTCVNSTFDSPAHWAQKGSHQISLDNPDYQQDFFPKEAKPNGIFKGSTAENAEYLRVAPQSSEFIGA
Assay [8] deals with Follistatin-related protein 3 (Homo sapiens) (UniProt O95633). Kind of assay: compounds binding follistatin-related protein 3 – biochemical, small-molecule microarray, 635 nm fluorescence, primary screen (AID 1105).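 Further: score merges emission near 667 nm and signal to noise per printed spot across three slides.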 The conditions noted are these: FSTL3 binding, higher = more signal.
Follistatin-related protein 3 (Homo sapiens), sequence (O95633 whole entry, looked up): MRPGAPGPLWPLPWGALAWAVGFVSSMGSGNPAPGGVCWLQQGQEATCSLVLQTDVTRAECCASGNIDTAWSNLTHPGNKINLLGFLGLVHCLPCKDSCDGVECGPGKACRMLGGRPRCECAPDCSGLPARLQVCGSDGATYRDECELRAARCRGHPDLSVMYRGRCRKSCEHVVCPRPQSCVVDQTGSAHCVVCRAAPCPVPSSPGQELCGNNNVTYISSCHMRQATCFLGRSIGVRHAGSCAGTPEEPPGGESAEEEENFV
The target of assay [9] is Dickkopf-related protein 1 (Homo sapiens) (UniProt O94907). Kind of assay: small molecules binding DKK1 protein – biochemical, small-molecule microarray, 635 nm fluorescence scan, primary screen (AID 1106).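 Further: score merges emission near 667 nm with signal to noise over three replicate slides.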 The conditions noted are these: higher = more signal.
Dickkopf-related protein 1 (Homo sapiens), sequence (O94907 whole entry, looked up): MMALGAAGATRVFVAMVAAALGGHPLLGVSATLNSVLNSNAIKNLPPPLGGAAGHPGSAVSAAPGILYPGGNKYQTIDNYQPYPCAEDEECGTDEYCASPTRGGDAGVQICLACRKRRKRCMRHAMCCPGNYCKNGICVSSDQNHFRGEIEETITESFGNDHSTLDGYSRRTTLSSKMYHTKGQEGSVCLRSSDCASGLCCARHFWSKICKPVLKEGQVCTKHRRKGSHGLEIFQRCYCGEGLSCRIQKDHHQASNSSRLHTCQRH
Assay [10] concerns Inhibin beta A chain (activin A). Kind of assay: small molecules binding activin A – biochemical, small-molecule microarray, 635 nm fluorescence scan, primary screen (AID 1107).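 Further: mouse activin A protein probed at 4.33 µg/mL on printed slides; score merges bound-protein fluorescence near 667 nm with spot signal-to-noise.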 Particulars: INHBA, higher = more signal.
Assay [11] relates to Human papillomavirus type 1a protein E7 (residues 44-93). The assay is described as follows: small molecules binding HPV E7 44-93 – biochemical, small-molecule microarray, residues 44-93, 635 nm fluorescence, primary screen (AID 1108).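 Further: E7 fragment applied at 1 µg/mL in TBST for 1 h at 4 C; score combines spot fluorescence with its signal to noise ratio.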 The conditions noted are these: fluorescence 635 nm, higher = more signal.
The nature of assay [12]: hepatitis C replication reporter changes, two-sided – Huh7 cells, luciferase reporter, HCV replication inhibitor project, primary screen (AID 1109).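 Further: huh7 hepatoma cells harbouring a luciferase neomycin HCV replicon reporter; luciferase luminescence as measure of HCV replicon replication; test concentration not given here.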 The conditions noted are these: Huh7 HCV replicon luciferase reporter, 48 h; higher = more signal.
For assay [13], the target named is Left-right determination factor 2 (Homo sapiens) (UniProt O00292). The assay is described as follows: small molecules binding LEFTY2 protein – biochemical, small-molecule microarray, 635 nm fluorescence scan, primary screen (AID 1110). Particulars: higher = more signal.
Left-right determination factor 2 (Homo sapiens), sequence (O00292 whole entry, looked up): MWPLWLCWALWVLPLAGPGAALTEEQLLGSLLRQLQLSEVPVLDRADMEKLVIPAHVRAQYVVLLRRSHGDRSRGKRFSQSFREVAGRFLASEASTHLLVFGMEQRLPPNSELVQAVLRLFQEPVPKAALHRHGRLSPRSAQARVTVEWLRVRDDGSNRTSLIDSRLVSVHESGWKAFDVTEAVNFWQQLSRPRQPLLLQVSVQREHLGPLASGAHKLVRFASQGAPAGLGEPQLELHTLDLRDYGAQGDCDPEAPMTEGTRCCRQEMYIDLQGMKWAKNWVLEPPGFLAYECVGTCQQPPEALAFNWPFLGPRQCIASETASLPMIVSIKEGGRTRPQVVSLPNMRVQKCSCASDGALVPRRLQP
Assay [14] deals with Calmodulin-1 (Homo sapiens) (UniProt P0DP23). The assay is described as follows: small molecules binding calmodulin-1 with EGTA – biochemical, small-molecule microarray, Cy5-labelled CALM1, profiling panel (AID 1111).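 Further: labelled calmodulin applied in Tris saline Tween buffer holding calcium plus EGTA and DTT.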 Particulars: Cy5-CALM1 binding fluorescence, higher = more signal.
Assay [15] shares this target. Kind of assay: small molecules binding Ca-loaded calmodulin-1 – biochemical, small-molecule microarray, Cy5-labelled CALM1, plus calcium, artefact control for SMM control-protein annotation, profiling panel (AID 1112).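 Further: score merges spot fluorescence with signal to noise from triplicate slides.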 Particulars: Cy5-CALM1 binding fluorescence, higher = more signal.
A short description of assay [16]: probe aWnt5a binding to arrayed compounds – biochemical, biotinylated probe, 635/667 nm fluorescence, primary screen (AID 1113).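 Further: score merges 667 nm fluorescence intensity with signal-to-noise per printed feature.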 The conditions noted are these: small-molecule microarray, higher = more signal.
Assay [17] can be described thus: probe aShh binding to arrayed compounds – biochemical, biotinylated probe, 635/667 nm fluorescence, primary screen (AID 1114).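 Further: probe is biotin-labelled aShh protein from a stem cell growth factor screen; measures binding of labelled protein to compounds printed on the slide; score merges feature fluorescence at 667 nm with signal-to-noise.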 The conditions noted are these: small-molecule microarray, higher = more signal.
Assay [18] in a line: probe aNog binding to arrayed compounds – biochemical, biotinylated probe, 635/667 nm fluorescence, primary screen (AID 1115).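 Further: probe is biotinylated aNog protein used at 0.15 µg/mL for 1 h at 4 C; z-score combines 667 nm fluorescence of each spot with its signal to noise.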 The conditions noted are these: small-molecule microarray, higher = more signal.
In assay [19] the target is Torsin-1A-interacting protein 1 (Homo sapiens) (UniProt Q5JTV8). Kind of assay: compound microarray binding of lysate hLAP1 – cell lysate, small-molecule microarray, COS7 lysate, 635/667 nm fluorescence, primary screen (AID 1116). Particulars: 635 nm fluorescence, higher = more signal.
Torsin-1A-interacting protein 1 (Homo sapiens), sequence (Q5JTV8 whole entry, looked up): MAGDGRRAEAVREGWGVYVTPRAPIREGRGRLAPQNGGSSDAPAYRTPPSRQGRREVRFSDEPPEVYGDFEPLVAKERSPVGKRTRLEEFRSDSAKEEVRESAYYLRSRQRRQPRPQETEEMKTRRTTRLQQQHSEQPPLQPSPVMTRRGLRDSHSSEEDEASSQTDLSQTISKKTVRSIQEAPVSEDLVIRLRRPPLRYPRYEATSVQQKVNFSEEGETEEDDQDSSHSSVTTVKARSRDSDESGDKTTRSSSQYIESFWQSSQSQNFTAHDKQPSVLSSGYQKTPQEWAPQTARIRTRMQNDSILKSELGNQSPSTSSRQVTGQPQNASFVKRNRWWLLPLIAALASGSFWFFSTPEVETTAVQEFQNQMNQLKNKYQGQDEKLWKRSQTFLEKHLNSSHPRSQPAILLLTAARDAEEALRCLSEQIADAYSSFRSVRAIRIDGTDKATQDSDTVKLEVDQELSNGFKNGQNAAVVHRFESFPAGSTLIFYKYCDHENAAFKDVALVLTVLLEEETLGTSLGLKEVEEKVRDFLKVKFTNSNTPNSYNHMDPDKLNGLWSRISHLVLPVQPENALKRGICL
In assay [20] the target is Alpha-bungarotoxin (Bungarus multicinctus) (UniProt P60615). The assay is described as follows: compounds binding labelled alpha-BTX control protein – biochemical, small-molecule microarray, Alexa647 label, 635/667 nm fluorescence, artefact control for SMM control protein annotation, profiling panel (AID 1117). Particulars: alpha-BTX-A647 binding fluorescence, higher = more signal.
Alpha-bungarotoxin (Bungarus multicinctus), sequence (P60615 whole entry, looked up): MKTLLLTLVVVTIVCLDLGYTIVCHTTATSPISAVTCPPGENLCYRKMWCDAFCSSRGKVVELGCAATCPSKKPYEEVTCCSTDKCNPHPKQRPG

Turning to `CO[C@H]1O[C@H](CO)[C@@H](OC(=O)Nc2ccccc2)[C@H](OC(=O)Nc2ccccc2-c2ccccc2)[C@H]1OC(=O)Nc1ccccc1-c1ccccc1`, the composite z-score in assay [1] is 1.79; in assay [2], 0.834; in [3] it was 0.91; in assay [5], 0.626; in assay [6], 1.31; in assay [7] it was -0.165. For the same molecule, the composite z-score in assay [8] was determined as 0.824; in assay [9] it was 0.482; in assay [10] it was 0.0315; in [11], 1.36; in assay [13] it was 0.152; in assay [14] it was 2.18. Also, the composite z-score in [15] was 0.438; in assay [16], -0.0735; in assay [17] it was 0.366; in assay [18], 0.767; in assay [19] it was 2.08; in assay [20] it was 2.54. The figures for the z-score in assay [4] and in [12] were -2.83 (inactive) and -3.9, respectively.
Consider `CCCCC(=C=CC[C@H](O)c1cccc(OCCO)c1)CCO`, for which the composite z-score is 0.674 in [1]; -0.0104 in [2]; 0.287 in assay [3]; 0.0392 in [5]; -0.558 in [6]; -0.932 in assay [7]. Also, the composite z-score in assay [8] was -0.764; in assay [9], -0.263; in assay [10], 1.07; in assay [11], -0.397; in assay [13], -0.497; in assay [14] it was -0.357. The composite z-score in [15] was -0.0182; in [16] it was -0.0462; in assay [17], 0.0639; in assay [18] it was 0.0511; in assay [19], 0.338; in assay [20] it was 0.629. For the same molecule, the z-score is -0.261 (inactive) in assay [4] and -1.21 in assay [12].
With `CC(=O)OC(C/C=C\B1OC(C)(C)C(C)(C)O1)c1ccccc1` (stereo not given), the composite z-score in assay [1] was -0.552; in assay [2], -0.264; in assay [3], 0.281; in assay [5], -0.704; in [6], -0.138; in [7] it was 0.247. Moreover, the composite z-score in assay [8] was 0.173; in [9] it was 0.0618; in assay [10], 1.38; in [11] it was -0.328; in assay [13], 0.149; in assay [14], -1.33. The composite z-score in assay [15] is -0.664; in assay [16], -0.152; in assay [17], -0.0813; in assay [18], -0.405; in assay [19], -0.0001; in [20] it was -0.236. For the same molecule, the z-score was -2.42 (inactive) in assay [4] and 0.386 in assay [12].
In the case of `COC(=O)c1c(CC[C@@H](CO)NC(=O)Nc2ccc(OC)cc2)oc(C(=O)Cc2ccccc2)c1C(=O)OC`, the composite z-score in [1] is 1.36; in assay [2], 0.0707; in assay [3], -0.0477; in assay [5] it was 0.394; in assay [6], 0.618; in assay [7], 0.0445. Besides, the composite z-score is 0.325 in assay [8]; 0.353 in [9]; 0.306 in assay [10]; 0.316 in [11]; 0.239 in assay [13]; -0.315 in assay [14]. The composite z-score in assay [15] is -0.464; in assay [16] it was -0.0445; in assay [17], -0.138; in [18], 0.068; in [19], 0.333; in [20], 0.655. Further, the z-score in assay [4] is -0.487 (inactive); in assay [12] it was 0.685.
In the case of `CC(C)[C@@H](C(=O)O)n1cc(-c2ccccn2)nn1`, the composite z-score in [1] is -0.0369; in assay [2], 0.98; in assay [3], 0.33; in [5] it was 0.0739; in assay [6], 0.428; in assay [7] it was 0.278. Also, the composite z-score in assay [8] amounted to 0.0231; in assay [9] it was 0.418; in assay [10] it was 0.805; in assay [11] it was 0.465; in assay [13], 0.249; in assay [14], 0.51. The composite z-score in assay [15] was 0.556; in [16], -0.0216; in [17] it was 0.0039; in assay [18], -0.195; in assay [19], 0.539; in assay [20], 0.703. The z-score was -0.015 (inactive) in [4] and -0.187 in assay [12].
Regarding `CC(C)(C)OC(=O)CC[C@]1(C(=O)NCc2ccccc2)N=C(c2ccc(OCCCO)cc2)O[C@H]1c1ccccc1N=[N+]=[N-]`, the composite z-score in assay [1] is 1.02; in assay [2], 1.36; in assay [3], 1.35; in assay [5], 1.21; in assay [6] it was 1.29; in [7] it was -0.0113. The composite z-score in assay [8] was 1; in [9], 0.496; in assay [10], 0.947; in [11] it was -0.385; in [13], 0.478; in assay [14], 2.14. Moreover, the composite z-score in assay [15] was found to be 0.756; in [16], 0.17; in assay [17], 0.57; in assay [18] it was 1.11; in assay [19] it was 1.63; in [20] it was 2.77. Further, the z-score in [4] is -2.19 (inactive); in [12], -0.5.
